In the library only some 19% were active in any assay of this set; here they are far more common.
IL1B secr inh – qHTS for Inhibitors of Inflammasome Signaling: IL-1-beta AlphaLISA Primary Screen | THP-1 LPS/ATP IL-1B secretion, AlphaLISA, 16 h; stronger effect = lower value | activity change, % at 57.5 µM | 4.7% of 360,000 active; in the data active = activity change below about -50%; inconclusive = mostly about -30% to -49%
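Secreted IL-1B measured by AlphaLISA bead assay after 16 h compound exposure of THP-1 cells; compounds (final up to 57.5 uM) added 1 h before LPS (250 ng/mL) and ATP (1.25 mM) stimulation; lower signal means less secretion.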
HT1080 IDH1KD tx – qHTS for induction of synthetic lethality in tumor cells producing 2HG: qHTS for the HT-1080-IDH1KD cell line; Potency, µM (titrated, usually from 46.1 µM), inactives show top-dose activity, negative = toxicity, hits mostly cytotoxic; HT-1080 IDH1 knockdown viability, ATP luminescence, 48 h; 2% of 360,000 active;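 also: potency is read from the fitted curve at half-maximal effect; 0% = DMSO wells and -100% = cell-free medium wells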
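In this qHTS, HT-1080 cells depleted of IDH1 are exposed for 48 h at 37 °C to compound titrations. Toxicity is scored from CellTiter-Glo luminescence, with DMSO as full viability and medium alone as none.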
TDP1 cell noCPT – qHTS for Inhibitors of human tyrosyl-DNA phosphodiesterase 1 (TDP1): qHTS in cells in absence of CPT; Potency, µM (series often up to 46.2 µM), inactives show at the highest dose activity change, negative = growth inhibition, actives largely listed as inhibitors; 15% of 420,000 active; DT40 Tdp1-/- hTDP1 cells, no CPT, ATP luminescence, 48 h; also: potency is read from the fitted curve at half-maximal effect; nearly all actives have a fitted effect of over 55% in size
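Compound effects on proliferation are scored in DT40 Tdp1-/-;hTDP1 cells in the absence of CPT. ATP levels (CellTiter-Glo luminescence) are recorded after a ≥48 hr, 37 °C incubation.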
ELG1 DNA repair – qHTS screen for small molecules that inhibit ELG1-dependent DNA repair in human embryonic kidney (HEK293T) cells expressing luciferase-tagged ELG1. HEK293T ELG1-luciferase reporter, luminescence, 16 h; DNA damage induced by 5-fluorouridine. Potency, µM (series often up to 46.1 µM), without a hit: at the highest dose activity change, negative = inhibition, hits mostly inhibitors. 2.3% of 330,000 active. AID 504467, 2011; also: potency is read from the fitted curve at half-maximal effect; nearly all actives have a fitted effect of over 55% in size
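Cells (2,000 per well) received 5-fluorouridine plus test compound or DMSO and were incubated 16 hr at 37 °C, 5% CO2. Luciferase activity was read by luminescence 30 min after ONE-Glo addition; signal suppression marked inhibition of damage-induced ELG1 function.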
HT1080NT lethal – qHTS for induction of synthetic lethality in tumor cells producing 2HG: qHTS for the HT-1080-NT fibrosarcoma cell line | HT-1080-NT fibrosarcoma viability, CellTiter-Glo ATP luminescence, 48 h | Potency, µM (series often up to 46.1 µM), inactives show at the highest dose activity, negative = less viability, hits mostly cytotoxic | 1.6% of 360,000 active;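 also: NT is the 2HG producing partner of a matched IDH1 knockdown line; potency is read from the fitted curve at half-maximal effect; 0% = DMSO-treated cells and -100% = media-only wells without cells; nearly all actives have a fitted effect of over 55% in size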
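Compounds were tested in concentration-response format on HT-1080-NT cells for 48 hours at 37 degrees C. Cell viability came from CellTiter-Glo luminescence; curves were classified by r2, response magnitude and activity.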
TDP1 cell CPT – qHTS for Inhibitors of human tyrosyl-DNA phosphodiesterase 1 (TDP1): qHTS in cells in presence of CPT. chicken DT40 Tdp1-/-;hTDP1 cells + 20 nM CPT, ATP luminescence, 48 h. Potency, µM (series often up to 46.2 µM), inactives show top-dose activity change, negative = growth inhibition, hits mostly inhibitors. 12% of 420,000 active. AID 686979, 2013; also: potency is read from the fitted curve at half-maximal effect; nearly all actives have a fitted effect of over 55% in size
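Chicken DT40 Tdp1-/- cells complemented with human TDP1, 400 cells/well, exposed to compounds plus 20 nM camptothecin for at least 48 h at 37 C; viability read as ATP content by CellTiter-Glo luminescence.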
The depositor's hits bear a star; ? = inconclusive; · = no result shown; [ ] = dose if it differs, or a comment. Unless noted, calls follow the shape of the dose curve; as a rule, active = well fitted curve in the direction sought with a large enough effect; inconclusive = small, poorly fitted or top-dose-only effect, or another doubt; inactive = no such curve, though single readings can be large; an effect the other way counts as inactive or inconclusive. Unless noted, % is scaled to controls: 0 for no effect and ±100 for the full control effect.

SMILES	IL1B secr inh	HT1080 IDH1KD tx	TDP1 cell noCPT	ELG1 DNA repair	HT1080NT lethal	TDP1 cell CPT
Cc1ccc(S(=O)(=O)N(C)C)cc1NC(=O)C(C)N(C)Cc1sccc1C (stereo not given)	?	-14.1%	20.6µM*	-20.3%	-0.4%	18.4µM*
COc1cc(Br)cc(C=Nc2cccc(C(F)(F)F)c2)c1O	-50.3*	?	?	16.0%	-15.8%	?
COc1ccc(-c2cn3nc(N4CCCC(C(=O)Nc5ccc(Cl)cc5C)C4)sc3n2)cc1 (stereo not given)	·	·	-16.9%	·	·	?
NC(C(=O)O)c1cccc(O)c1 (stereo not given)	·	·	-10.8%	·	·	10.4%
O=C(N/N=C/c1ccccc1Br)c1cccc(S(=O)(=O)N2CCOCC2)c1	27.3	3.5%	-3.3%	?	-2.8%[9.24 µM]	-4.3%
CC(C)(C)OC(=O)C[C@@H]1C/C=C\C[C@H](CC(=O)N[C@H](CO)Cc2ccccc2)C(=O)N[C@@H](Cc2ccccc2)COC1=O	-11.1	0.9%	?	?	-0.3%	?
Cc1ccc(CNC(=O)C(=O)NCCC2CCCCN2S(=O)(=O)c2ccc(C)cc2)cc1 (stereo not given)	13.3	-7.7%	?	?	-1.3%	23.1µM*
COc1cccc(CN2C(=O)C(C)N(C(=O)c3c(F)cccc3F)c3ccccc32)c1 (stereo not given)	-14.0	-26.2%	10.3µM*	?	?	23.1µM*
O=C(CN1CCN(Cc2ccccc2Cl)CC1)N=Nc1c(O)[nH]c2ccccc12	21.0	-11.2%	?	20.6µM*	0.0%	?
CCc1nonc1NC(=O)c1oc2cc(C)c(Cl)cc2c1C	17.2	19.8%	9.2µM*	22.8%	11.9%	?
COc1ccc(CC(=O)NCC(=O)N=Nc2c(O)[nH]c3ccccc23)cc1	30.6	15.3%	27.7%	9.8%	-0.7%	10.2%
O=C(N/N=C/c1cc(Br)cc(Br)c1O)c1cccc(N2CCCC2=O)c1	128.9	-21.7%	1.46µM*	?	-12.2%	5.17µM*
Cc1ccc(NC(=O)C2CCN(S(=O)(=O)c3ccc4c(c3)CC(C)N4C(=O)C3CCC3)CC2)nc1 (stereo not given)	-81.1*	?	?	?	-25.8%	16.4µM*
Cc1ccc(S(=O)(=O)N2CCCc3ccccc32)cc1	32.3	?	?	·	-16.4%	-24.3%
Cc1cccc(C(=O)OCC(=O)NC2CCCCCCC2)c1	-8.3	-14.9%	6.4%	?	-2.9%	-15.4%
CCCCN(C)CCNC(=O)c1cc2c(-c3ccccc3F)nn(C)c2s1	-97.2*	?	?	?	18.4µM*	-11.8%
COc1cc(OC)c(N(C)S(=O)(=O)c2cccc(C(=O)Nc3nccs3)c2)cc1Cl	-13.9	?	18.4µM*	23.1µM*	-26.6%	?
O=C(NC(c1ccc(-c2ccccc2)cc1)c1cnccn1)C1CCN(Cc2ccc(Oc3ccccc3)cc2)CC1 (stereo not given)	-52.2*	?	?	·	13µM*	?
Cc1ccc(Cn2ccc(=O)c(OCc3ccccc3)c2C)cc1	16.4	13.6%	?	?	8.3%	?
CCC(=O)OCCNc1cc(Sc2nccn2C)c2nonc2c1[N+](=O)[O-]	-67.5*	?	2.31µM*	-27.0%	14.6µM*	1.03µM*
CCN(CC)c1ccc(NC(=O)c2sc3nc(-c4ccccc4)cn3c2C)cc1	·	·	5.17µM*	·	·	3.66µM*
CCCOc1ccc2nc(NC(=O)OC)[nH]c2c1	·	·	0.15µM*	?	·	0.0944µM*
CCOc1ncccc1C(=O)N1CCN(C(=O)c2ccccc2)CC1	0.7	0.2%	11.6%	-8.5%	-6.0%	8.5%
CCC1(C)CC(CCNS(=O)(=O)c2ccc(C)cc2)(c2ccc(C)cc2)CCO1 (stereo not given)	-9.0	?	29.1µM*	-12.9%	?	18.4µM*
CCN(CC)C(=O)[C@H]1C[C@H](CC(=O)NCCCn2ccnc2)C(=O)N2CCc3c([nH]c4ccc(Cl)cc34)[C@]12C	-1.8	-2.5%	?	-0.2%	-2.0%	?
SMILES	IL1B secr inh	HT1080 IDH1KD tx	TDP1 cell noCPT	ELG1 DNA repair	HT1080NT lethal	TDP1 cell CPT
COc1ccc2cc(C(=O)N3CCN(Cc4ccc5c(c4)OCO5)CC3)[nH]c2c1	-26.0	-21.0%	-6.9%	7.0%	?	-28.3%
Cc1cc(C)cc(NC(=O)C2CCCN(c3nnc(-n4c(C)ccc4C)s3)C2)c1 (stereo not given)	·	·	?	·	·	25.9µM*
CN(C(=O)Cn1cc(C#N)c2ccccc21)c1ccccc1	9.1	5.7%	-18.2%	-0.7%	-2.1%	-17.9%
Cc1noc(C)c1C(=O)N1CCC2(CCCN(Cc3ccc(C#N)cc3)C2)CC1	·	·	?	·	·	-2.2%
Cn1cc(CN2CCCC(C(=O)Nc3cccc(-n4cccn4)c3)C2)cn1 (stereo not given)	2.8	-0.3%	26.4%	0.2%	-7.5%	0.5%
CN(C)CCCn1c2c(c(SCC(=O)Nc3cccc4ccccc34)nc1=O)CCCC2	-97.4*	-6.3%	-16.2%	12.3%	-4.5%	-6.0%
CCC(NC(=O)COc1cc2c(c3oc(=O)c(C)c(C)c13)CCC(C)(C)O2)C(=O)O (stereo not given)	-3.4	9.4%	-0.7%	-0.4%	9.5%	25.1%
CCOc1ccccc1Nc1nnc(-c2cc3cc(OC)ccc3oc2=O)s1	·	·	7.31µM*	·	·	8.2µM*
CCCN1CNc2c(c(=O)[nH]c(=S)n2CCc2cc(Cl)ccc2Cl)C1	·	-7.3%	?	·	-18.0%	?
CCCSc1nc(C)cc(C)c1S(=O)(=O)c1ccccc1C	3.1	-10.9%	7.31µM*	-26.1%	-6.8%	16.4µM*

High-throughput results (PubChem)
